# An excerpt weighted towards active compounds, which were near 7.8% of everything screened.
# Shh pathway inh: Sonic Hedgehog pathway inhibition. Shh-LIGHT2 Gli-luciferase reporter, 30 h. AID 2313. inhibition, % (no concentration beside the values). 22,000 compounds, 2.1% hits;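 active means mean inhibition across valid replicates above about 65%, limit read from the data; inconclusive means mean under the limit, yet half or more replicates past it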;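 further: pathway switched on by Shh-conditioned medium diluted 1 in 25 in low serum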
# MITF inhib: MITF inhibition. 37,000 compounds, 0.28% hits. AID 2240. TRPM1 promoter luciferase, luminescence, 24 h. inhibition, % (no concentration beside the values); in the data active means inhibition above about 85%; inconclusive means no clear call, values can overlap the other calls; inactive means below about 68%;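 further: human melanocyte line stably carrying TRPM1 promoter luciferase reporter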
# NOMO-1 viab: STK33 inhibitor candidate reducing NOMO-1 cell viability; inhibition, % (no concentration beside the values); NOMO-1 AML viability, CellTiter-Glo luminescence, 72 h; 37,000 compounds, 7.5% hits; in the data active means inhibition above about 80%; inconclusive means no clear call, values can overlap the other calls
# PD-1 reverse act: activators reversing PD-1 mediated T-cell inhibition; 29,000 tested, under 10 active; primary human CD4 T cells, PD-L1 beads, CellTiter-Glo 96 h; activation, % (no concentration beside the values); AID 2316; call rule not given here;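 further: 0% = median vehicle wells and 100% = positive control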
# * marks the source's active call; other numbers are inactive results; ? = inconclusive; . = no result shown.
SMILES,Shh pathway inh,MITF inhib,NOMO-1 viab,PD-1 reverse act
Cc1cc(Br)ccc1NC(=O)Cn1ccc([N+](=O)[O-])n1,.,-7,23,1
COC(=O)c1c(C)cc2c(c(C)c1=O)OC1(C2)C(C)CCC2C(C)(C)OC(=O)C=CC21C (configuration not stated),-51,44,107*,-10
COc1ccccc1NC(=O)CN1C(=O)C2C3CCC(C3)C2C1=O (configuration not stated),.,38,10,-2
COC(=O)[C@H](Cc1ccc(O)cc1)NC(=O)c1cccc(Cl)c1,-16,-4,110*,-23
C[C@@H]1CN([C@@H](C)CO)C(=O)c2cccc(NC(=O)Nc3ccc(C(F)(F)F)cc3)c2O[C@@H]1CN(C)Cc1ccc(-c2ccccc2)cc1,.,8,125*,.
CC(=O)Nc1cccc(Oc2ccc3c(c2)C(=O)N(c2ccc(Oc4ccc(C)c(C)c4)cc2)C3=O)c1,.,40,46,0
CC(C)(C)C(=O)CSc1nnc(-c2cnccn2)s1,-112,-26,-21,3
COc1ccc(-n2ncc(NC(=O)NCc3ccccn3)c2C)cc1,.,-7,20,-1
Cn1c(/C(C#N)=C(/O)c2ccc(F)cc2)nc2ccccc21,-43,2,29,-3
Cc1ccc(S(=O)(=O)N(C)C[C@@H]2Oc3c(NC(=O)Nc4ccccc4)cccc3C(=O)N([C@@H](C)CO)C[C@@H]2C)cc1,107*,10,21,-1
Nc1cccc(-c2cc3c(Oc4cccc(O)c4)ncnc3[nH]2)c1,-8,-63,91*,-2
On1c(-c2ccccc2Cl)nc2c1CCc1nonc1-2,-10,-10,-10,0
CC1(C)C=Cc2c(cc3occ(-c4ccc5c(c4)OCO5)c(=O)c3c2O)O1,56,-20,47,.
CN(C)/C=C/C(=O)c1ccc2c(c1)CCC(C)(C)O2,51,9,121*,0
Cc1coc2c1C(=O)C(=O)c1c-2ccc2c1CCCC2(C)C,22,39,109*,.
C[C@@H]1CN([C@H](C)CO)C(=O)Cc2cc(NC(=O)c3ccncc3)ccc2O[C@H]1CN(C)Cc1ccc(C(=O)Nc2ccccc2N)cc1,.,-9,29,0
Cc1ccc(N(C(C)C(N)=O)S(C)(=O)=O)cc1C (configuration not stated),.,0,-1,-1
COc1ccc(C(C)C)cc1S(=O)(=O)n1cnc2ccccc21,.,21,123*,-3
C[C@H]1CN([C@@H](C)CO)C(=O)c2cc(NC(=O)CCCCCC(=O)Nc3ccccc3N)ccc2O[C@@H]1CN(C)Cc1ccncc1,.,-8,19,0
C[C@@H]1CN([C@@H](C)CO)C(=O)c2cccc(NC(=O)Nc3ccc(F)cc3)c2O[C@@H]1CN(C)S(=O)(=O)c1ccc(Cl)cc1,35,29,82*,1
O=C(O)c1ccc(Oc2ccccc2)cc1,-22,-10,-10,2
CC1CCCC(C)N1C(=S)NCCCN1CCOCC1 (configuration not stated),-11,6,110*,0
C[C@@H]1CCCCO[C@@H](CN(C)S(=O)(=O)c2ccc(F)cc2)[C@@H](C)CN([C@H](C)CO)C(=O)c2cc(NS(=O)(=O)c3ccc(Cl)cc3)ccc2O1,-53,45,112*,-9
C[C@@H]1CN([C@H](C)CO)C(=O)c2cccc(NC(=O)C3CC3)c2O[C@H]1CN(C)S(=O)(=O)c1cccs1,-16,-11,-13,3
C[C@H](CO)N1C[C@H](C)[C@H](CN(C)Cc2ccccc2)Oc2c(NC(=O)Nc3ccc4c(c3)OCO4)cccc2C1=O,-42,-1,84*,0
SMILES,Shh pathway inh,MITF inhib,NOMO-1 viab,PD-1 reverse act
C[C@@H]1CN([C@@H](C)CO)C(=O)c2cccc(NC(=O)Nc3ccc4c(c3)OCO4)c2O[C@H]1CN(C)CC1CCCCC1,-19,12,83*,.
O=C1/C(=C/c2ccccn2)CC/C1=C\c1ccccn1,.,-3,135*,-4
C[C@H](CO)N1C[C@H](C)[C@H](CN(C)Cc2ccc(C(F)(F)F)cc2)Oc2ccc(NS(=O)(=O)c3ccc(F)cc3)cc2CC1=O,.,7,103*,.
C[C@@H]1CN([C@H](C)CO)C(=O)c2cccc(NC(=O)Nc3ccccc3)c2O[C@H]1CN(C)Cc1ccc(C(F)(F)F)cc1,-7,46,91*,.
CC(=O)OC1CCC2C3CCc4cc(O)ccc4C3CCC12C (configuration not stated),?,12,99*,.
Cn1c(SCC(=O)Nc2ccc(Cl)cc2)nc2sc3c(c2c1=O)CCCC3,.,9,2,3
O=C1CC(c2ccccc2)=NN1,-16,7,3,0
Cc1ccc(NC(=O)CSc2nc(C)cc(-c3ccccc3)n2)cc1,.,21,26,-2
C[C@H]1CN([C@@H](C)CO)C(=O)c2cc(NC(=O)Nc3ccc(C(F)(F)F)cc3)ccc2O[C@@H]1CN(C)Cc1ccc(C(=O)O)cc1,.,-3,-23,1
O=C(Nc1cccc2ccccc12)C12CC3CC(CC(C3)C1)C2,-42,-13,24,0
CC(N=Cc1c(O)ccc2ccccc12)C12CC3CC(CC(C3)C1)C2 (configuration not stated),?,16,101*,1
CCC(=O)Nc1ccc(Cl)c(NC(=O)COc2cc(C)cc(C)c2)c1,.,6,1,-1
C[C@H]1CN([C@@H](C)CO)C(=O)c2cc(NC(=O)Nc3ccc(C(F)(F)F)cc3)ccc2O[C@H]1CN(C)C(=O)Nc1ccc(C(F)(F)F)cc1,32,41,120*,-2
Oc1cc2c(c(Cl)c1O)CCNC[C@@H]2c1ccccc1,9,35,111*,.
Cc1ccc(S(=O)(=O)N(C)C[C@H]2Oc3c(NC(=O)Nc4ccc(C(F)(F)F)cc4)cccc3C(=O)N([C@H](C)CO)C[C@H]2C)cc1,-19,4,85*,-7
C[C@@H]1CN([C@@H](C)CO)C(=O)c2cccc(NC(=O)Nc3ccc(C(F)(F)F)cc3)c2O[C@H]1CN(C)Cc1ccc2c(c1)OCO2,6,66,85*,-7
Cc1ccc(S(=O)(=O)Nc2ccc3c(c2)C(=O)N([C@@H](C)CO)C[C@H](C)[C@H](CN(C)Cc2ccc(C(=O)Nc4ccccc4N)cc2)O3)cc1,.,34,110*,-1
C[C@H]1CN([C@@H](C)CO)C(=O)c2cccc(NC(=O)Nc3ccccc3)c2O[C@@H]1CN(C)Cc1ccc2c(c1)OCO2,-17,4,68,-4
COC(=O)C(O)(c1ccc(NC(=S)NC(=O)c2ccc(Cl)cc2Cl)c(OC)c1)C(F)(F)F (configuration not stated),.,44,124*,-6

# Screening data (PubChem BioAssay)
